Screening results as filed in PubChem.
IDE exosite FP: exo-site inhibitors of human insulin-degrading enzyme; P14735; purified IDE, FL-6b probe fluorescence polarization; stronger effect = lower value; z-score at 20 µM; 6.3% of 17,000 active; AID 1259349;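 active = z-score of -3 or lower, meaning strong loss of probe binding signal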;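 also: His-tagged human IDE residues 42-1019 made in E. coli with 30 nM FL-6b probe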
Target sequence (P14735 42-1019 limits assumed): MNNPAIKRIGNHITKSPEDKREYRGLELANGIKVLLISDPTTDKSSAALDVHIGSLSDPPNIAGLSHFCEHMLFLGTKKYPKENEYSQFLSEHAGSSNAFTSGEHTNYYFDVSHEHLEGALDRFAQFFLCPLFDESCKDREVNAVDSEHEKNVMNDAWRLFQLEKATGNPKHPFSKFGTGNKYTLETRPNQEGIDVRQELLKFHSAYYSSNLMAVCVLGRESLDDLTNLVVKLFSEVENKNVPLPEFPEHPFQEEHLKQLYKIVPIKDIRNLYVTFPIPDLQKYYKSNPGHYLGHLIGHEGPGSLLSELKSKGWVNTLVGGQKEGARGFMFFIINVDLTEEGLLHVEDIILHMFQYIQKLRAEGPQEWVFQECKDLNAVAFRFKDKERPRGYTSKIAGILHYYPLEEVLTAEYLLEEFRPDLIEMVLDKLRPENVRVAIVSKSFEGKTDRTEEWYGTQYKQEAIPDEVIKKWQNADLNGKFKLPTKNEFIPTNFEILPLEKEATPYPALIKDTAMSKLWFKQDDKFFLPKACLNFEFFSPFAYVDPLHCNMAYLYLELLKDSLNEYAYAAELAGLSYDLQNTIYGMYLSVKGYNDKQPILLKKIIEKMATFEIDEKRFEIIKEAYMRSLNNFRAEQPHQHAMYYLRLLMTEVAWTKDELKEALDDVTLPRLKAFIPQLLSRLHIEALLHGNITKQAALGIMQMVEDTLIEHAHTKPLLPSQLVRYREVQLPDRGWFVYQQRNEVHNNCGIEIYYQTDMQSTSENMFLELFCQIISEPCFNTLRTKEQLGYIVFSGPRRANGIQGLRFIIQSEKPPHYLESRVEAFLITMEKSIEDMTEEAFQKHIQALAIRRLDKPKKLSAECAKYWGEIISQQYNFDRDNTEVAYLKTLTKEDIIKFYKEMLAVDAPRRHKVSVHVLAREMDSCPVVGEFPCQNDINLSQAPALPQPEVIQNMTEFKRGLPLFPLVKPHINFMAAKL
Numbers stand for hits; n = inactive; ! = not active in a repeat. The entries come from a sample that favours hits as a whole.

SMILES | IDE exosite FP
CC(C)CC#Cc1ccc([C@@H]2[C@H](CO)N3C(=O)CN(C(=O)Cc4ccccc4)C[C@@H]23)cc1 | n
Cc1ccccc1-c1ccc([C@H]2[C@@H](CO)N3CCCCN(C(=O)c4cccnc4)C[C@@H]23)cc1 | -4.79
CCCC#Cc1ccc([C@H]2[C@H]3CN(C(=O)NC4CCCC4)CCCCN3[C@H]2CO)cc1 | n
O=C(Nc1ccccc1)N1CCCCN2[C@@H](CO)[C@@H](c3ccc(-c4ccncc4)cc3)[C@@H]2C1 | n
N#C[C@H]1[C@@H](c2ccccc2)[C@@H](CO)N1C(=O)c1cc(Cl)cc(Cl)c1 | n
O=C(NC1CCCC1)N1CCCCN2[C@@H](CO)[C@@H](c3ccc(/C=C/c4ccccc4)cc3)[C@@H]2C1 | -8.36
COCC(=O)N1[C@@H](C#N)[C@@H](c2ccc(C#Cc3ccccc3F)cc2)[C@@H]1CO | n
Cc1ccc(-c2ccc([C@@H]3[C@@H](CO)N4C(=O)CN(C(=O)Nc5ccc(F)cc5)C[C@H]34)cc2)cc1 | n
CC(=O)N(C)C[C@@H]1[C@@H](c2ccc(-c3ccccc3F)cc2)[C@H](CO)N1C(C)=O | n
CC(C)C#Cc1ccc([C@@H]2[C@H](CO)N3C(=O)CN(C(=O)C4CCCCC4)C[C@@H]23)cc1 | n
CCCNC(=O)N1[C@H](CNC(=O)c2ccc(F)cc2)[C@@H](c2ccccc2)[C@@H]1CO | n
OC[C@@H]1[C@@H](c2ccccc2)C2(CN(Cc3ccc4c(c3)OCO4)C2)N1Cc1ccccc1 | n
Cc1ccccc1S(=O)(=O)N1CC(=O)N2[C@@H](CO)[C@@H](c3ccc(C#CC4CC4)cc3)[C@@H]2C1 | n
Cc1cccc(-c2ccc([C@H]3[C@H](CO)N4CCCCN(C(=O)c5ccc6c(c5)OCO6)C[C@@H]34)cc2)c1 | n
Cc1noc(C)c1NC(=O)N1C[C@H](O)COC[C@@H]2O[C@@H](CC(=O)N[C@H]3CCN(Cc4ccccc4)C3)CC[C@H]21 | n
CCCNC(=O)N1CC2(C1)CN(C(=O)CN1CCOCC1)[C@@H](CO)c1[nH]c3cc(OC)ccc3c12 | n
CCCNC(=O)N1CC2(C1)[C@H](c1ccccc1)[C@H](CO)N2C(=O)c1cccnc1 | n
O=C(c1cccnc1)N1CC(=O)N2[C@@H](CO)[C@@H](c3ccc(-c4ccc(F)cc4)cc3)[C@@H]2C1 | n
CCCC#Cc1ccc([C@H]2[C@H](CO)N3CCCCN(Cc4ccncc4)C[C@@H]23)cc1 | n
CN(C[C@@H]1[C@@H](c2ccccc2)[C@H](CO)N1CC1CC1)C(=O)c1ccc(F)cc1 | n
OC[C@@H]1[C@H](c2ccc(/C=C/c3ccccc3)cc2)[C@@H]2CN(Cc3ccncc3)CCCCN12 | -8.5
COc1cccc(NC(=O)N2CC(=O)N3[C@H](C2)[C@@H](c2ccc(Br)cc2)[C@@H]3CO)c1 | -3.2
CNC[C@@H]1Oc2ccc(N)cc2CC(=O)N([C@H](C)CO)C[C@H]1C | n
Cc1ccccc1-c1ccc(C2[C@@H]3CN(C(=O)NC4CCCCC4)C[C@H]2N3)cc1 (stereo partly drawn) | -8.2!
O=C(C1CCC1)N1C[C@@H]2N[C@H](C1)C2c1ccc(/C=C/c2ccccc2)cc1 (stereo partly drawn) | n
SMILES | IDE exosite FP
CC(=O)N(C)C[C@@H]1[C@@H](c2ccccc2)[C@H](CO)N1C(=O)C1CCC1 | n
C[C@H]1CN([C@@H](C)CO)C(=O)c2cc(NS(C)(=O)=O)ccc2O[C@H]1CN(C)C | n
CCS(=O)(=O)N1CC2(C1)[C@H](c1ccccc1)[C@@H](CO)N2C(=O)c1ccccc1 | n
O=C(Cc1cccnc1)N1CC(=O)N2[C@H](CO)[C@H](c3ccc(/C=C/c4ccccc4)cc3)[C@@H]2C1 | -5.08
COCC(=O)N1CC(=O)N2[C@@H](CO)[C@H](c3ccc(C#CC4CC4)cc3)[C@@H]2C1 | n
Cc1ccc(OC(=O)N(C)C[C@H]2OCc3ccccc3-c3ccccc3C(=O)N([C@@H](C)CO)C[C@H]2C)cc1 | n
COc1ccc(-c2ccc([C@@H]3[C@@H](CO)N4C(=O)CN(C(=O)C5CC5)C[C@@H]34)cc2)cc1 | n
Cc1cccc(-c2ccc(C3[C@H]4CNC[C@@H]3N4S(=O)(=O)c3ccccc3C)cc2)c1 (stereo partly drawn) | n
O=C(Nc1ccc(F)cc1)N1CCCCN2[C@H](C1)[C@@H](c1ccc(C#CC3CC3)cc1)[C@@H]2CO | n
COc1ccccc1-c1ccc([C@H]2[C@H](C#N)N(C(=O)CN(C)C)[C@H]2CO)cc1 | -14
OC[C@H]1[C@H](c2ccc(-c3ccc(F)cc3)cc2)[C@H]2CN(Cc3cccnc3)CCCCN21 | n
COc1ccccc1-c1ccc([C@@H]2[C@@H](C#N)N[C@@H]2CO)cc1 | -8.9
O=C(Cc1ccccc1)N1CC(=O)N2[C@H](C1)[C@H](c1ccc(C#CCc3ccccc3)cc1)[C@@H]2CO | -3.6
COc1ccc2c3c(n(C)c2c1)[C@H](CO)N(C)CC31CCN(C(=O)c2ccccc2F)CC1 | n
